# ± gives the standard deviation.
# Tested on: MILI (PIWIL2) piRISC loaded with L1MC piRNA (26 nt)
# Assay: pre-steady-state target cleavage rate (min^-1); guide: L1MC piRNA 5'p-UAACUAAAUACUAUGCAAGCUGUAGG; MIWI and MILI are mouse PIWI proteins and EfPiwi is from a freshwater sponge; tags in brackets are library labels; higher = faster piRNA-guided slicing of the target
# Outline: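 Cleave-'n-Seq used a transcribed, DNA-blocked target RNA library at 0.1 nM and active affinity-purified piRISC with one synthetic guide at 1 nM, with or without 500 nM GTSF1 partner protein, in HEPES–potassium acetate buffer at 33 °C for 0–8 or 0–960 min. Uncleaved targets were sequenced and normalised to depth and to weakly complementary targets, and three trials were pooled with k3 capped at 0.0001 min^-1. The pre-steady-state cleavage rate was estimated by a burst-and-steady-state fit.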
# [1] = auxiliary factor: 500 nM mouse GTSF1
# [2] = auxiliary factor: none (no GTSF1)
Sequence,pre-steady-state target cleavage rate [1],pre-steady-state target cleavage rate [2]
UCCUGGAUGUCGUUGCAUAGUAUUUAGUCA,0.146 ± 0.024,0.00639 ± 0.002
UCCUGGAUGUGCAUGCAUACUAUUUAGUUA,0.0253 ± 0.0066,0.00586 ± 0.0023
UCCUGGAUGUCCUUGCAGAGUAUUUAGUUA,0.0231 ± 0.011,0.00501 ± 0.0024
UCCUGGAACAGCUUGCUUAGUUUUUAGUUA,0.0579 ± 0.012,0.00375 ± 0.0024
UCCUGGAUGUCCUUGGAUAGUAUUAAGUUA,0.207 ± 0.037,0.00484 ± 0.0024
UCCUGGAUGUCGAGGCAUAGUAUUUAGUUA,0.0728 ± 0.016,0.00723 ± 0.0026
UCCUGGAUGUCCAUGGAUAGUAUUUAGUUA,0.0252 ± 0.0073,0.00317 ± 0.0025
UCCUGGAUGUCGAUGCAUAGUGUUUAGUUA,0.0372 ± 0.0094,0.0049 ± 0.0026
UCCUGGAUGUCCAUGCAUAGUUUUUAGUUA,0.0166 ± 0.0043,0.00362 ± 0.0023
UCCUGGAUGUGCUUGCAAAGUAUUAAGUUA,0.0349 ± 0.0076,0.0052 ± 0.0026
UCCUGGAUGAGCAUGCAUAGUUUUUAGUUA,0.0197 ± 0.0099,0.00788 ± 0.0023
UCCUGGAACAGCUUGCUUAGUAUUUACUUA,0.187 ± 0.032,0.00316 ± 0.0028
UCCUCCUACAGCUUGCAUAGAUAUUUAGUUA,0.0178 ± 0.0058,0.00345 ± 0.0022
UCCUGCUAGAGCUUGCAUAGUAUUUACUUA,0.175 ± 0.042,0.00284 ± 0.0026
UCCUGGAUCACCUAGCAUAGUAUUUAGUUA,0.17 ± 0.025,0.00435 ± 0.0029
UCCUGGAUGUGCUUGCAUAGUUUUUAGUAA,0.0109 ± 0.0049,0.00391 ± 0.0027
UCCUGGUACAGCUUGCAUAGUAUUUAAUUA,0.0793 ± 0.022,0.00528 ± 0.0035
UCCUGGAUGAGGAAGCAUAGUAUUUAGUUA,0.0519 ± 0.012,0.00494 ± 0.0027
UCCUGGAACAGGAAGCAUAGUAUUUAGUAA,0.146 ± 0.013,0.00297 ± 0.0027
UCCUGGAUGAGCUAGCAAAGUAUUUAGUUA,0.0455 ± 0.0079,0.00456 ± 0.0024
UCCUGGAUGUCCUUGCAUAGUAGUUUAGUUA,0.0394 ± 0.014,0.00805 ± 0.0029
UCCUGGUACAGCUAGCAUAGUAUAUAGUUA,0.183 ± 0.026,0.00329 ± 0.0024
UCCUGGAUGUGCUUGCAUAGUUAUUUAGUUA,0.0061 ± 0.0048,0.00419 ± 0.0033
UCCUGGAUGAGCUUGCAUAGUAUUUAUGUUA,0.102 ± 0.021,0.00381 ± 0.0034
UCCUGGUACAGCUUGCUAUGUAUUUAGUUA,0.0246 ± 0.0085,0.00465 ± 0.0027

Sequence,pre-steady-state target cleavage rate [1],pre-steady-state target cleavage rate [2]
UCCUGGAUGUCGAUGCGUAGUAUUUAGUUA,0.0121 ± 0.0036,0.00501 ± 0.0024
UCCUGGAUGUCGAUGCAUAGUAUGUUAGUUA,0.0347 ± 0.0076,0.00559 ± 0.0031
UCCUGGUACAGCUUGCAUAGUAUCUUAGUUA,0.188 ± 0.031,0.00861 ± 0.0033
UCCUGGAUGUCCUUGCAAAGUAUUUAGUAA,0.0311 ± 0.0099,0.00418 ± 0.0019
UCCUGGAUCAGCUUGCAUAGUUUUUUGUUA,0.0453 ± 0.011,0.00417 ± 0.0027
UCCUGGAUCAGGUUGCAUAGUAAUUAGUUA,0.152 ± 0.015,0.00739 ± 0.0017
UCCUGGAUGUCGAUGCAUAGUUAUUAGUUA,0.00565 ± 0.0033,0.0042 ± 0.0022
UCCUGGAUGUCCUUGCAUUGUUUUUAGUUA,0.00791 ± 0.0055,0.00421 ± 0.0023
UCCUGGAUCAGCUUGGAUAGUAUAUAGUUA,0.124 ± 0.018,0.00459 ± 0.0024
UCCUGGUACAGCUACCAUAGUAUUUAGUUA,0.305 ± 0.044,0.00616 ± 0.0022
UCCUGGAUGUCCUUGCAUAGUAUUUACGUUA,0.11 ± 0.023,0.00693 ± 0.003
UCCUGGAUCACCUUGGAUAGUAUUUAGUUA,0.173 ± 0.02,0.00563 ± 0.0021
UCCUGGUACAGACUUGCAUAGUAUUUAGUUA,0.228 ± 0.042,0.00755 ± 0.0044
UCCUGGAUGUCCUUGGAUAGUAUUUUGUUA,0.139 ± 0.031,0.00318 ± 0.0024
UCCUGGAUGUGCUUGCAAUGUAUUUAGUAA,0.0131 ± 0.0037,0.00545 ± 0.0027
UCCUGGUACAGCUUGCAAUGUAUUUAGUUA,0.0755 ± 0.013,0.0121 ± 0.0029
UCCUGGAUCAGGAAGCAUAGUAUUUAGUAA,0.0716 ± 0.014,0.00297 ± 0.0022
UCCUGGAUGAGCUUGCCUAGUAUUUAGUUA,0.194 ± 0.014,0.00475 ± 0.0027
UCCUGGAUCAGCUUGCAUAGUAUUUAGUAA,0.24 ± 0.016,0.00751 ± 0.0025
UCCUGGAUGAGCUUGCAAAGUAUUUUGUUA,0.0703 ± 0.019,0.00392 ± 0.0026
UCCUGGAUGUCGAUGCAUAGUAUCUUAGUUA,0.0692 ± 0.013,0.00487 ± 0.0024
UCCUCGUACAGCAUGCAUAGUAUUUAGUUA,0.262 ± 0.015,0.0102 ± 0.0022
UCCUGGAUCAGCUUGAUAGUAUUUAGUUA,0.0575 ± 0.0091,0.00451 ± 0.002
UCCUGGAUCAGCUUGCAUACUAAUUAGUUA,0.0215 ± 0.0055,0.00367 ± 0.0023
UCCUCCUAGAGCUUGGAUAGUAUUUAGUUA,0.217 ± 0.013,0.00594 ± 0.0019
